# Assay results reported in the supplement of paper PMC9694430.
# What was measured:
# Test in all cases: thermal shift delta Tm vs DMSO control; higher = stronger stabilization (binding)
# Settings in all cases: 12.5 µM; protein concentration 2 µM
# [1] = system: LOC_OS02G45750-cb003
# Summary of the method: (§1)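 Rice kinase domain constructs, made in E. coli and purified, were placed in 96-well plates at 2 μM in 19.5 μl of 100 mM potassium phosphate pH 7.5, 150 mM NaCl, 10% glycerol and 5 × SYPRO Orange, with compound in DMSO. A temperature ramp from 25°C to 95°C at 0.05°C/s was used for differential scanning fluorimetry. The melting temperature shift is a triplicate mean compared with DMSO-only protein, derived from Boltzmann fits.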
# [2] = system: LOC_OS02G54510-cb004
# Summary of the method: as §1
# [3] = system: LOC_OS03G04050-cb001
# Summary of the method: as §1
# [4] = system: LOC_OS03G12390-cb001
# Summary of the method: as §1
# [5] = system: LOC_OS03G27990-cb004
# Summary of the method: as §1
# [6] = system: LOC_OS03G50450-cb001
# Summary of the method: as §1
# [7] = system: LOC_OS03G50810-cb003
# Summary of the method: as §1
# [8] = system: LOC_OS04G35114-cb001
# Summary of the method: as §1
# [9] = system: T1, LOC_OS04G38480-cb003
# T1 sequence (whole entry): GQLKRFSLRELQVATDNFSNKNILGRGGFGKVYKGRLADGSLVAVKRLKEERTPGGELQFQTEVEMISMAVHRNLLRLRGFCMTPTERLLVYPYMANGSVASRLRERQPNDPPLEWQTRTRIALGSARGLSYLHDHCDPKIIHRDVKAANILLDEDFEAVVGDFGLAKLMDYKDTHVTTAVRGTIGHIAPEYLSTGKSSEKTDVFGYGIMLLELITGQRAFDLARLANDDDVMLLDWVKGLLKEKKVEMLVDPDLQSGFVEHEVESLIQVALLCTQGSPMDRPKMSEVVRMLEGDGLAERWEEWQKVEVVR
# Summary of the method: as §1
# [10] = system: T2, LOC_OS04G41100-cb001
# T2 sequence (whole entry): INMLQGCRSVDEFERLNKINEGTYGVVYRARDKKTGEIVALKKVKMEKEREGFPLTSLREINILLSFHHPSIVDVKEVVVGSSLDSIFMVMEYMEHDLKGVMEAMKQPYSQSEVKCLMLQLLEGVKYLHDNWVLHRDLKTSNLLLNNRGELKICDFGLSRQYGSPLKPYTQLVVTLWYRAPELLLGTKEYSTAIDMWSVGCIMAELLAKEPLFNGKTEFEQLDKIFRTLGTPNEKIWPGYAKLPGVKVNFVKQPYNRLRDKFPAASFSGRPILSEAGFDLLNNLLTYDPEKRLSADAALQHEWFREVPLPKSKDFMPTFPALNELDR
# Summary of the method: as §1
# [11] = system: LOC_OS04G57630-cb004
# Summary of the method: as §1
# [12] = system: LOC_OS05G07850-cb002
# Summary of the method: as §1
# [13] = system: LOC_OS05G16824-cb004
# Summary of the method: as §1
# [14] = system: LOC_OS05G28520-cb001
# Summary of the method: as §1
# [15] = system: LOC_OS05G30820-cb001
# Summary of the method: as §1
# [16] = system: LOC_OS05G43570-cb004
# Summary of the method: as §1
# [17] = system: LOC_OS06G16330-cb003
# Chain of LOC_OS06G16330-cb003 (as listed by the source): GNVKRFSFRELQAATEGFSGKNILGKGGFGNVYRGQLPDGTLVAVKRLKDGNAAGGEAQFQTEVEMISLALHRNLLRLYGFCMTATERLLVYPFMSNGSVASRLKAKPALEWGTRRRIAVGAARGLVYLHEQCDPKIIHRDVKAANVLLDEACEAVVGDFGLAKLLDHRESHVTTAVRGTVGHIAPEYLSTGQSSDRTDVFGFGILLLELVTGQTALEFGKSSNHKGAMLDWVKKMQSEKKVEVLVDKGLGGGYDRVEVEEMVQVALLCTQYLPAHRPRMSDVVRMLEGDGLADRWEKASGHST
# Summary of the method: as §1
# [18] = system: T3, LOC_OS06G22820-cb001
# T3 sequence (whole entry): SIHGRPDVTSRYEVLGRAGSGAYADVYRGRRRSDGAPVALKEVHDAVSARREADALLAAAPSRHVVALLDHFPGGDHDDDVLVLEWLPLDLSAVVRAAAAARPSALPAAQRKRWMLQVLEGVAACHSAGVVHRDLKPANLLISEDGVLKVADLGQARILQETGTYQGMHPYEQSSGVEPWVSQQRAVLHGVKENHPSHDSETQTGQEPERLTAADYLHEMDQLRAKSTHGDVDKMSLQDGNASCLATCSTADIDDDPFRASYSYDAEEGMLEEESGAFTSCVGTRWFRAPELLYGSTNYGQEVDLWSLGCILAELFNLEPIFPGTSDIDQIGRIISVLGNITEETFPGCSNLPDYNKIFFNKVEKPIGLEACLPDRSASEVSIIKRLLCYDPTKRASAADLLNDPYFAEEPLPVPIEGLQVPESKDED
# Summary of the method: as §1
# [19] = system: LOC_OS07G06570-cb004
# Summary of the method: as §1
# [20] = system: LOC_OS07G07230-cb001
# Summary of the method: as §1
# 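Also: purified Escherichia coli-expressed rice kinase domain construct.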
SMILES,thermal shift delta Tm [1] [°C],thermal shift delta Tm [2] [°C],thermal shift delta Tm [3] [°C],thermal shift delta Tm [4] [°C],thermal shift delta Tm [5] [°C],thermal shift delta Tm [6] [°C],thermal shift delta Tm [7] [°C],thermal shift delta Tm [8] [°C],thermal shift delta Tm [9] [°C],thermal shift delta Tm [10] [°C],thermal shift delta Tm [11] [°C],thermal shift delta Tm [12] [°C],thermal shift delta Tm [13] [°C],thermal shift delta Tm [14] [°C],thermal shift delta Tm [15] [°C],thermal shift delta Tm [16] [°C],thermal shift delta Tm [17] [°C],thermal shift delta Tm [18] [°C],thermal shift delta Tm [19] [°C],thermal shift delta Tm [20] [°C]
"Nc1cc(C(F)(F)F)c(-c2cc(N3CCOCC3)nc(N3CCOCC3)n2)cn1 [Buparlisib (BKM120, NVP-BKM120)]",0.32,-0.07,0.3,-0.03,0.23,0.11,0.38,0.31,0.85,0.22,0.52,0.95,-3.32,0.28,0.66,0.71,0.02,0.75,0.64,-0.59
Oc1ccc(-c2nc(-c3ccc(F)cc3)c(-c3ccncc3)[nH]2)cc1,0.9,1.58,0.9,0.88,0.55,0.44,0.55,2.01,1.53,1.35,0.57,1.26,,1.33,0.88,1.13,0.09,0.97,1.08,0.48
Cc1cc(Nc2cc(CN3CCOCC3)c3nc(C)c(Cc4ccc(Cl)cc4F)n3n2)n[nH]1,3.56,3.12,-0.22,1.36,0.01,0.47,4.81,2.03,2.46,3.22,1.33,11.1,6.97,1.47,1.14,0.39,9.97,-0.03,0.22,-0.28
CC(C)(C)c1cc(/C=C(\C#N)C(N)=S)cc(C(C)(C)C)c1O [Tyrphostin AG 879],,6.54,0.85,2.51,1,0.98,2.05,1.68,2.13,1.27,-0.19,12.1,-5.25,1.25,1.1,1.09,1.66,1.38,2.77,0.65
Cc1[nH]c(/C=C2\C(=O)Nc3ccc(S(=O)(=O)N(C)c4cccc(Cl)c4)cc32)c(C)c1C(=O)N1CCN(C)CC1,0,0.59,0.42,2.96,0.14,-0.1,0,7.25,5.89,0.68,0.72,9.11,,0.18,0.55,-0.03,-6.47,1,0.23,0.81
